Data published in PubChem BioAssay AID504546 (Broad Institute, 2011).
Results filed as inconclusive are left out. The source made the active and inactive calls.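 Rule for the calls: active = every repeat run fits a falling-signal curve with half-maximal potency within ten times top tested dose; inconclusive = runs disagree, or flat moderate drop, or poor fit; inactive = every run inactive, including signal moving upward.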

Assay: ADP-Glo luciferase signal interference – biochemical, luminescence, cherry-picked samples, set 2, artefact control for CDK5 inhibitor project, dose response (AID 504546);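 note: 0% = DMSO wells and -100% = wells lacking ADP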
Details: ADP-Glo detection reagent counter screen, 5 uM ADP; series mostly up to 30 µM; activity change, negative = inhibition: at the top concentration

Structure (SMILES) | activity change, negative = inhibition
CC(C)n1cnc2c(Nc3cccc(F)c3)nc(NCCO)nc21 | -1.25% (inactive)
CC(C)n1cnc2c(Nc3ccc(F)c(Cl)c3)nc(NCCO)nc21 | -2.2% (inactive)
CC(C)=CCNc1ncnc2c1c(C#N)cn2C1OC(CO)C(O)C1O (stereo unspecified) | -6.7% (inactive)
CC(C)C[C@H](CO)Nc1nc(Nc2cccc(Cl)c2)c2ncn(C(C)C)c2n1 | -0.074% (inactive)
COc1ccc(Nc2nccc(-c3ccc(C#N)cc3)n2)cc1 | 7.64% (inactive)
COc1cc2ccccc2ccc1=NO | 15.2% (inactive)
NC1=NC(=O)/C(=C/c2ccc(-c3ccc(S(N)(=O)=O)cc3)o2)S1 | 13.8% (inactive)
CC(C)n1cnc2c(NCc3ccc(S(N)(=O)=O)cc3)nc(NCc3ccc(S(N)(=O)=O)cc3)nc21 | -11.1% (inactive)
CC(C)n1cnc2c(Nc3cccc(Cl)c3)nc(NCCCO)nc21 | -8.77% (inactive)
C=CCNC(=O)c1n[nH]c2c1CC(C(C)(C)CC)CC2 (stereo unspecified) | 10.3% (inactive)
Nc1ccc2c(c1)C(=NO)c1ccccc1-2 | -0.568% (inactive)
Oc1ccc(/C=N/Nc2nccnc2Cl)c(O)c1 | -6.66% (inactive)
Cc1nn(-c2ccccn2)c2c1C(=O)CC(C)(C)C2Br (stereo unspecified) | 13.7% (inactive)
CCN1C(=O)/C(=C2/Sc3ccc(OC)cc3N2C)SC1=Nc1cccc(O)c1 | 11.8% (inactive)
COc1ccc(C(=O)c2sc(Nc3ccccc3F)nc2N)cc1 | -6.41% (inactive)
COc1cc(C(=O)N2CCN(c3ccccn3)CC2)cc(OC)c1OC | -10.2% (inactive)
COc1ccc2nc3c(cc2c1)c(NC(=O)c1cccs1)nn3CC(C)C | -13% (inactive)
O=C(c1ccc(F)cc1)c1cnc(Nc2ccccc2)s1 | -8.91% (inactive)

Structure (SMILES) | activity change, negative = inhibition
Cc1cccc(/N=C/c2c(O)ccc3oc4c(c23)CCCC4)n1 | 4.68% (inactive)
COc1ccc2nc3c(cc2c1)c(NC(=O)C1CCCO1)nn3CC(C)C (stereo unspecified) | 16.2% (inactive)
OCCCNc1nccc(-c2cc(Nc3cccc(Cl)c3)ncn2)n1 | 5.63% (inactive)
CN1CCN(C(=O)c2ccc3c(c2)NC(=O)/C(=C/c2ccccc2)S3)CC1 | 16.2% (inactive)
Cc1nc(Nc2ccccc2)sc1C(=O)c1ccc(F)cc1 | 5.44% (inactive)
Clc1cncc(Cl)c1N/N=C/c1ccncc1 | -4.29% (inactive)
CC(C)[C@H](CO)Nc1nc(Nc2ccc(Cl)c(C(=O)O)c2)c2ncn(C(C)C)c2n1 | 3.05% (inactive)
Fc1ccccc1/C=N/Nc1ncnc2nc[nH]c12 | 3.58% (inactive)
CCC(C)Oc1cc(-c2ccnc(Nc3cccc(Cl)c3)n2)ccn1 (stereo unspecified) | 7.1% (inactive)
Oc1cc2c(cc1O)C1c3ccc(O)c(O)c3OCC1(O)C2 (stereo unspecified) | -5.27% (inactive)
COc1ccccc1C(=O)N1CCN(c2ccccn2)CC1 | -2.56% (inactive)
Nc1cc2c(cc1[N+](=O)[O-])-c1ccccc1C2=NO | -0.261% (inactive)
CN(C)N1C(N)=C(C#N)C(c2cccs2)C2=C1CCCC2=O (stereo unspecified) | 8.74% (inactive)
Nc1nc(Nc2ccccc2)sc1C(=O)c1ccccc1 | 17.3% (inactive)
Cc1ccc2nc(NCc3ccccc3)c(C#N)cc2c1 | 16.2% (inactive)
CC[C@H](CO)Nc1nc(Nc2cccc(Cl)c2)c2ncn(C(C)C)c2n1 | 15.9% (inactive)
CC(C)n1cnc2c(Nc3cccc(Cl)c3)nc(N(CCO)CCCO)nc21 | 3.17% (inactive)
OCCCNc1cc(-c2ccnc(Nc3cccc(Cl)c3)n2)ccn1 | 4.16% (inactive)
